# Results published in PubChem BioAssay AID686978 (National Center for Advancing Translational Sciences (NCATS), 2013).
# Among all 420,000 compounds or so, about 64,000 (15%) were called active. About 27% were inconclusive and are not listed. Calls come from the whole dose curve; as a rule, active = well fitted inhibition curve with a large enough effect; inconclusive = small, poorly fitted or top-dose-only effect; inactive = flat fitted curve, though single readings scatter. The list is a sample of the results. Where a call stands in place of a potency, no number is given.
# Assay: qHTS for Inhibitors of human tyrosyl-DNA phosphodiesterase 1 (TDP1): qHTS in cells in absence of CPT; note: nearly all actives have a fitted effect of over 55% in size
# Details: DT40 Tdp1-/- hTDP1 cells, no CPT, ATP luminescence, 48 h; activity change, negative = growth inhibition: at 46.2 µM (top of the series)
# How it was run: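 Readout: luminescence from CellTiter-Glo after 30 min in the dark at RT. Cells: DT40 Tdp1-/- with stable hTDP1, 400/well. Exposure: compounds alone, ≥48 hr, 37 °C.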
# Potency is the fitted concentration of half-maximal effect.
row,Compound,Potency
1,CNc1nc(SC)nc(N(C#N)CC(=O)OC)n1,inactive
2,CC(C)(C)N1C(=O)c2c(C(=O)OCc3ccccc3)[nH]c(-c3ccccc3)c2C1=O,inactive
3,Cc1ccc(OCc2cc(C(=O)N(C)CCc3ccccc3)no2)cc1C,inactive
4,CC1CN(C(=S)Nc2cccc(F)c2)CC(C)O1 (stereo not given),inactive
5,COC(=O)c1ccc(CNC(=O)C2CCC(=O)N(Cc3cccc(F)c3)C2)cc1 (stereo not given),inactive
6,Cc1cc(NC(=O)CSc2nnc(-c3ccc(Cl)s3)o2)no1,16.4 µM (active)
7,CC(NC(=S)Nc1ccccc1)C1COc2ccccc2O1 (stereo not given),inactive
8,COCCCNC(=O)CN1C(=O)CSc2ccc(S(=O)(=O)N3CCOCC3)cc21,inactive
9,Cc1cc(C)c(/C=C2\C(=O)Nc3ccccc32)[nH]1,inactive
10,CCN(c1ccccc1)S(=O)(=O)c1ccc(N)cc1,inactive
11,COc1ccc(-c2cnc(SCCNC(=O)c3ccc4c(c3)OCO4)[nH]2)cc1,inactive
12,O=C(O)c1cc2c(cc1NC(=O)c1c(F)cccc1Cl)OCCCO2,inactive
13,CC1C(=O)N(Cc2cn(CC3CCCCC3)nn2)CCS(=O)(=O)N1Cc1ccc(-c2cccc(N(C)C)c2)cc1 (stereo not given),7.31 µM (active)
14,CCOc1ccc(C(=O)Nc2ccc3nc4c(c(Nc5ccccc5OC)c3c2)CCCC4)cc1,4.61 µM (active)
15,C[n+]1ccc(/C=C/c2c[nH]c3ccccc23)cc1,0.651 µM (active)
16,Cc1c(O)cc(O)c2c(=O)c(-c3ccc(O)cc3)coc12,inactive
17,Cc1occc1-c1nnc(SCC(=O)NC2(C#N)CCCC2)n1C,inactive
18,c1ccc(Nc2n[nH]nc2-c2ccccc2)cc1,inactive
19,CCn1nnnc1SCC(=O)c1ccc(C)cc1C,inactive
20,CCOc1cc(/C=C(\C#N)c2nc(-c3cccs3)c(NC(C)=O)s2)ccc1O,3.66 µM (active)
21,CC(C)(C)C1CCC(=NNC(=O)c2ccc(Br)o2)CC1 (stereo not given),inactive
22,COc1ccccc1P(=O)(c1ccccc1)c1ccccc1NC(C)=O (stereo not given),inactive
23,COc1ccc(S(=O)(=O)NCc2ccc(C(=O)N(C)Cc3ccco3)cc2)cc1,inactive
24,O=C(C(=O)N1CCN(c2ccccc2)CC1)c1ccc2c(c1)OCO2,inactive
25,COc1ccc(-c2cn(-c3ccc(OC)cc3)c(=S)[nH]2)cc1,18.4 µM (active)
26,CC(CC(=O)O)CC(=O)NNC(=O)c1cccc(Br)c1 (stereo not given),inactive
27,Cn1nccc1NS(=O)(=O)c1ccc(F)cc1,inactive
28,COc1ccc(-c2cc(-c3ccc(F)cc3)nc3c2COc2ccccc2-3)cc1,inactive
29,CN(CCC#N)c1ncnc2scc(-c3ccccc3)c12,14.6 µM (active)
30,CCCCC(=O)Nc1c2c(nn1-c1ccc([N+](=O)[O-])cc1)CS(=O)(=O)C2,inactive
